Experimental data from PubChem BioAssay AID1159580 (chemical genetic matrix, 2015).
Among all 5,500 compounds or so, about 2,000 (36%) were called active. Roughly 18% stayed inconclusive and do not appear here. Cut-off read from the data, not from the text of the source: active = normalized growth mostly below about 0.91 (no sharp cut-off); inconclusive = no clear call, values can overlap the other calls; inactive = mostly above about 0.92. This is one part of the list.

Test: chemical genetic growth profiling, strain panel (AID 1159580);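 note: tested at 20 µM; growth read once vehicle control cultures reached saturation at 30 °C; 1 = growth at the plate median or of vehicle wells; lower values mean less growth of the strain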
Settings: growth OD
[1] = S. cerevisiae deletion strains, locus YAL013W, strain DEP1, active compounds read low
[2] = S. cerevisiae deletion strains, locus YGR078C, strain PAC10, active compounds read low
[3] = S. cerevisiae deletion strains, locus YMR263W, strain SAP30, active compounds read low
[4] = S. cerevisiae deletion strains, locus YMR307W, strain GAS1, active compounds read low
[5] = S. cerevisiae deletion strains, locus YNL153C, strain GIM3, active compounds read low
[6] = S. cerevisiae deletion strains, locus YBR229C, strain ROT2, active compounds read low
[7] = S. cerevisiae deletion strains, locus YDL101C, strain DUN1, active compounds read low
[8] = S. cerevisiae deletion strains, locus YDL134C, strain PPH21, active compounds read low
[9] = S. cerevisiae deletion strains, locus YDR150W, strain NUM1, active compounds read low
[10] = S. cerevisiae deletion strains, locus YEL061C, strain CIN8, active compounds read low
[11] = S. cerevisiae deletion strains, locus YHR030C, strain SLT2, active compounds read low
[12] = S. cerevisiae deletion strains, locus YHR087W, strain rtc3, active compounds read low
[13] = S. cerevisiae deletion strains, locus YJR043C, strain POL32, active compounds read low
[14] = S. cerevisiae deletion strains, locus YJR075W, strain HOC1, active compounds read low
[15] = S. cerevisiae deletion strains, locus YKL190W, strain CNB1, active compounds read low
[16] = S. cerevisiae deletion strains, locus YLR039C, strain RIC1, active compounds read low
[17] = S. cerevisiae deletion strains, locus YLR058C, strain SHM2 (second series), active compounds read low
[18] = S. cerevisiae deletion strains, locus YLR085C, strain ARP6, active compounds read low
[19] = S. cerevisiae deletion strains, locus YLR262C, strain YPT6, active compounds read low
[20] = S. cerevisiae deletion strains, locus YML094W, strain GIM5, active compounds read low
[21] = S. cerevisiae deletion strains, locus YMR219W, strain ESC1, active compounds read low
[22] = S. cerevisiae deletion strains, locus YNL298W, strain CLA4 (second series), active compounds read low
[23] = S. cerevisiae deletion strains, locus YNL322C, strain KRE1, active compounds read low
[24] = S. cerevisiae deletion strains, locus YNR030W, strain Alg12, active compounds read low
[25] = S. cerevisiae deletion strains, locus YPL055C, strain LGE1, active compounds read low
[26] = S. cerevisiae deletion strains, locus YPL241C, strain CIN2, active compounds read low
[27] = S. cerevisiae deletion strains, locus YPR135W, strain CTF4, active compounds read low
[28] = S. cerevisiae strains, strain wild type, active compounds read low
[29] = S. cerevisiae deletion strains, locus YHR079C, strain IRE1, active compounds read low
[30] = S. cerevisiae deletion strains, locus YJL095W, strain BCK1, active compounds read low
[31] = S. cerevisiae deletion strains, locus YJR066W, strain TOR1, active compounds read low
[32] = S. cerevisiae deletion strains, locus YLR113W, strain HOG1, active compounds read low
[33] = S. cerevisiae deletion strains, locus YNL183C, strain NPR1, active compounds read low
[34] = S. cerevisiae deletion strains, locus YOR231W, strain MKK1, active compounds read low
[35] = S. cerevisiae deletion strains, locus YPL256C, strain CLN2, active compounds read low

Measured: normalized growth

Nc1nc(Cl)nc2c1ncn2[C@@H]1O[C@H](CO)[C@H](O)C1O (stereo partly drawn)
inactive: [1] 1.01 | S. cerevisiae deletion strains, locus YAL040C, strain CLN3, active compounds read low 1.02 | S. cerevisiae deletion strains, locus YER002W, strain NOP16, active compounds read low 0.991 | [2] 1.01 | [3] 1.01 | [4] 1 | [5] 1.04 | S. cerevisiae deletion strains, locus YNL175C, strain NOP13, active compounds read low 0.996 | S. cerevisiae deletion strains, locus YNL197C, strain WHI3, active compounds read low 0.979 | S. cerevisiae deletion strains, locus YNL224C, strain SQS1, active compounds read low 1 | S. cerevisiae deletion strains, locus YOR083W, strain WHI5 (second series), active compounds read low 1.02

FC(F)(F)Oc1ccc(-c2noc(CSc3ccc(Br)cc3)n2)cc1
active: [11] 0.69
inactive: [1] 1.02 | [6] 1.01 | [7] 0.967 | [8] 0.999 | [9] 1 | [10] 0.974 | [2] 1 | [12] 1.01 | [13] 0.992 | [14] 0.978 | [15] 0.989 | [16] 1.05 | [17] 0.997 | [18] 0.905 | [19] 1 | [20] 0.99 | [21] 1 | [3] 0.997 | [4] 0.75 | [5] 1 | [22] 0.969 | [23] 0.996 | [24] 0.958 | [25] 1.04 | [26] 0.966 | [27] 1.1 | [28] 0.985

CC(=O)OCC1=C(C(=O)O)N2C(=O)[C@@H](N)C2SC1 (stereo partly drawn)
inactive: [11] 1.06 | [29] 1.07 | [30] 1.07 | [31] 0.976 | [32] 1.05 | [33] 0.983 | [34] 1.07 | [35] 1.07

C[C@H]1CC2C3CCC4=CC(=O)C=C[C@]4(C)[C@@]3(F)[C@@H](O)C[C@]2(C)[C@@]1(O)C(=O)COP(=O)(O)O (stereo partly drawn)
inactive: [11] 1.07 | [29] 1.08 | [30] 1.03 | [31] 0.971 | [32] 1.03 | [33] 0.983 | [34] 1.08 | [35] 1.09

O=C(O)CSCC(=O)N1CCc2c([nH]c3ccccc23)C1C(F)(F)F (stereo not drawn)
inactive: [1] 1.01 | [6] 1.01 | S. cerevisiae deletion strains, locus YCL061C, strain MRC1, active compounds read low 1.04 | [7] 1.01 | [8] 1 | [9] 0.936 | [10] 0.997 | [2] 1.05 | [11] 1.16 | [12] 1 | [13] 1.02 | [14] 1.03 | [15] 1 | [16] 1.04 | [17] 1.02 | [18] 1.09 | [19] 1.01 | [20] 1 | [21] 1.02 | [3] 1.02 | [4] 1.1 | S. cerevisiae deletion strains, locus YNL128W, strain TEP1, active compounds read low 0.987 | [5] 1.01 | [22] 1.05 | [23] 1.02 | [24] 1.02 | S. cerevisiae deletion strains, locus YOL006C, strain TOP1, active compounds read low 1.11 | [25] 0.991 | [27] 1.06 | [28] 0.993
active: [26] 1.22 [resistant]

O=C(O)C1C(O)CCC2CN3CCc4c([nH]c5ccccc45)C3CC21 (stereo not drawn)
inactive: [1] 1.03 | S. cerevisiae deletion strains, locus YBR021W, strain FUR4, active compounds read low 0.972 | [6] 1 | S. cerevisiae deletion strains, locus YCL029C, strain bik1, active compounds read low 1.03 | S. cerevisiae deletion strains, locus YDL035C, strain GPR1, active compounds read low 1 | S. cerevisiae deletion strains, locus YDL074C, strain BRE1, active compounds read low 1.02 | [7] 1.02 | S. cerevisiae deletion strains, locus YDL185W, strain tfp1, active compounds read low 1.01 | S. cerevisiae deletion strains, locus YDL192W, strain arf1, active compounds read low 1 | S. cerevisiae deletion strains, locus YDR101C, strain arx1, active compounds read low 1.01 | [9] 1.01 | S. cerevisiae deletion strains, locus YDR162C, strain NBP2, active compounds read low 1.03 | S. cerevisiae deletion strains, locus YDR318W, strain mcm21, active compounds read low 1 | S. cerevisiae deletion strains, locus YDR388W, active compounds read low 1.01 | S. cerevisiae deletion strains, locus YDR502C, strain sam2, active compounds read low 1.02 | [10] 1.01 | S. cerevisiae deletion strains, locus YER110C, active compounds read low 1.02 | S. cerevisiae deletion strains, locus YER155C, strain BEM2, active compounds read low 1.02 | S. cerevisiae deletion strains, locus YER167W, strain BCK2, active compounds read low 1.02 | S. cerevisiae deletion strains, locus YGL078C, strain dbp3, active compounds read low 1.01 | S. cerevisiae deletion strains, locus YGL086W, strain mad1, active compounds read low 1.02 | S. cerevisiae deletion strains, locus YGL248W, strain PDE1, active compounds read low 1.01 | S. cerevisiae deletion strains, locus YGR135W, strain pre9, active compounds read low 0.996 | S. cerevisiae deletion strains, locus YGR252W, strain gcn5, active compounds read low 0.951 | [11] 1.01 | S. cerevisiae deletion strains, locus YHR079C, strain IRE1 (second series), active compounds read low 1.01 | S. cerevisiae deletion strains, locus YHR094C, strain hxt1, active compounds read low 1.02 | S. cerevisiae deletion strains, locus YHR129C, strain ARP1, active compounds read low 1.01 | S. cerevisiae deletion strains, locus YHR200W, strain rpn10, active compounds read low 1.02 | S. cerevisiae deletion strains, locus YIL066C, strain RNR3, active compounds read low 1.01 | S. cerevisiae deletion strains, locus YIL073C, strain SPO22, active compounds read low 0.988 | S. cerevisiae deletion strains, locus YIL125W, strain kgd1, active compounds read low 1.01 | S. cerevisiae deletion strains, locus YIR030C, strain dcg1, active compounds read low 1.01 | [30] 1.03 | S. cerevisiae deletion strains, locus YJL134W, strain LCB3, active compounds read low 1.02 | S. cerevisiae deletion strains, locus YJL168C, strain set2, active compounds read low 1.01 | S. cerevisiae deletion strains, locus YJL187C, strain SWE1 (second series), active compounds read low 1.01 | [13] 1.02 | [14] 1.04 | S. cerevisiae deletion strains, locus YKL009W, strain mrt4, active compounds read low 1.03 | S. cerevisiae deletion strains, locus YKL068W, active compounds read low 1.01 | S. cerevisiae deletion strains, locus YKL085W, strain MDH1 (second series), active compounds read low 0.998 | S. cerevisiae deletion strains, locus YKL085W, strain MDH1, active compounds read low 0.998 | S. cerevisiae deletion strains, locus YKR001C, strain vps1, active compounds read low 1.01 | [16] 1.06 | S. cerevisiae deletion strains, locus YLR058C, strain SHM2, active compounds read low 1.01 | S. cerevisiae deletion strains, locus YLR102C, strain apc9, active compounds read low 1.02 | [19] 1.06 | S. cerevisiae deletion strains, locus YLR268W, strain sec22, active compounds read low 1.03 | S. cerevisiae deletion strains, locus YLR330W, strain CHS5, active compounds read low 1.01 | S. cerevisiae deletion strains, locus YLR342W, strain FKS1 (second series), active compounds read low 1.05 | S. cerevisiae deletion strains, locus YLR371W, strain rom2, active compounds read low 1.02 | S. cerevisiae deletion strains, locus YLR418C, strain cdc73, active compounds read low 0.986 | S. cerevisiae deletion strains, locus YML016C, strain PPZ1, active compounds read low 1.01 | S. cerevisiae deletion strains, locus YML032C, strain rad52, active compounds read low 1.01 | S. cerevisiae deletion strains, locus YML124C, strain tub3, active compounds read low 1.01 | S. cerevisiae deletion strains, locus YMR078C, strain ctf18, active compounds read low 1.01 | S. cerevisiae deletion strains, locus YMR223W, strain ubp8, active compounds read low 0.988 | [3] 1.03 | [4] 1.02 | S. cerevisiae deletion strains, locus YNL067W, strain RPL9B, active compounds read low 1.03 | S. cerevisiae deletion strains, locus YNL233W, strain BNI4, active compounds read low 1.02 | S. cerevisiae deletion strains, locus YNL250W, strain rad50, active compounds read low 1.02 | S. cerevisiae deletion strains, locus YNL271C, strain bni1, active compounds read low 1.01 | S. cerevisiae deletion strains, locus YNL298W, strain CLA4, active compounds read low 1.02 | S. cerevisiae deletion strains, locus YNL307C, strain MCK1, active compounds read low 1.02 | [23] 1.01 | S. cerevisiae deletion strains, locus YNR052C, strain pop2, active compounds read low 1 | S. cerevisiae deletion strains, locus YOL012C, strain htz1 1.58 | S. cerevisiae deletion strains, locus YOL147C, strain pex11, active compounds read low 1.02 | S. cerevisiae deletion strains, locus YOR061W, strain CKA2, active compounds read low 1.01 | S. cerevisiae deletion strains, locus YOR069W, strain VPS5, active compounds read low 1.01 | S. cerevisiae deletion strains, locus YOR136W, strain idh2, active compounds read low 1.02 | S. cerevisiae deletion strains, locus YOR144C, strain elg1, active compounds read low 1.01 | S. cerevisiae deletion strains, locus YOR184W, strain ser1, active compounds read low 1.03 | S. cerevisiae deletion strains, locus YOR316C, strain cot1, active compounds read low 1.02 | [25] 1.03 | S. cerevisiae deletion strains, locus YPR119W, strain clb2, active compounds read low 1.01 | S. cerevisiae deletion strains, locus YPR141C, strain kar3, active compounds read low 1.01 | S. cerevisiae deletion strains, locus YPR163C, strain tif3, active compounds read low 1.01 | S. cerevisiae deletion strains, locus YPR167C, strain met16, active compounds read low 0.999 | S. cerevisiae deletion strains, strain wtn01, active compounds read low 1.02
